# Experimental data reported in PubChem BioAssay AID2596 (National Center for Advancing Translational Sciences (NCATS), 2010).
# Results filed as inconclusive are left out. Unmarked numbers belong to inactive results. Activity calls are given as the source filed them. The call rests on the fitted dose curve; in most records, active means well fitted inhibition curve with a large enough effect; inconclusive means small, poorly fitted or top-dose-only effect, or effect the other way; inactive means flat fitted curve, though single readings scatter.
# Target: Lysosomal acid glucosylceramidase (Homo sapiens) (UniProt P04062)
# Sequence (P04062 whole entry N409S): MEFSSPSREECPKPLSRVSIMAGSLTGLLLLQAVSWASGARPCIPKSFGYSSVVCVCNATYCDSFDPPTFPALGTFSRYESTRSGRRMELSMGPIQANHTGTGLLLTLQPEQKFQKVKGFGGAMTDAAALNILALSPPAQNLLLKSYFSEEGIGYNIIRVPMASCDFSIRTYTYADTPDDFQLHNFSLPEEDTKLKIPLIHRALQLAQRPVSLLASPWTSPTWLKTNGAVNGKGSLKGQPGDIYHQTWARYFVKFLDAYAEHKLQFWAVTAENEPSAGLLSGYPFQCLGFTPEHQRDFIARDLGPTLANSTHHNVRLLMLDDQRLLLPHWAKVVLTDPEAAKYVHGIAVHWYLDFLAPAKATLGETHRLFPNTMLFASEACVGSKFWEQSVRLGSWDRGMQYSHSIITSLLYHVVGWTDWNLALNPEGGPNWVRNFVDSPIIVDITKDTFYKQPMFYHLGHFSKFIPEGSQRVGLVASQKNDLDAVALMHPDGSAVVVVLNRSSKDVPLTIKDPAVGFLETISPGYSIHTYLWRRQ
# Test: qHTS Assay for Inhibitors and Activators of N370S glucocerebrosidase as a Potential Chaperone Treatment of Gaucher Disease: Purified N370S Glucocerebrosidase Cleavage of Glucosylceramide
# Details: purified N370S GCase; series mostly up to 77.6 µM; activity change, negative = inhibition: at the top concentration
# Text: NIH Chemical Genomics Center [NCGC]
# NIH Molecular Libraries Probe Production Centers Network [MLPCN]
# Assay Submitter (PI): Wei Zheng
# Glucocerebrosidase (GC) catalyzes the hydrolysis of beta-glucocerebroside to glucose and ceramide in lysosomes. Mutations in the glucocerebrosidase gene result in Gaucher disease, an autosomal recessive lysosomal storage disorder. Many of the mutations encountered in patients with Gaucher disease are missense alterations that may cause misfolding, decreased stability and/or mistrafficking of this lysosomal protein. […] These inhibitors include iminosugar analogs and three non-iminosugar inhibitors identified from a previous HTS of 62,000 compounds with the wild type recombinant enzyme. However, the enhancement of enzyme activity by the chaperone action of an enzyme inhibitor must be balanced against the direct inhibition of the enzyme. An enzyme activator could also function as a chaperone by binding to the enzyme and helping to correct its misfolding and mistrafficking. While activators for GC have not yet been identified, they may have better therapeutic potential than inhibitors. Therefore the discovery and development of chemical activators may provide a new strategy for the chaperone therapy.
# We have optimized a new assay using N370S mutant GC derived from the spleen of a Gaucher patient. […] In addition, the MLPCN compound library has expanded, which increases the chance of finding new and better probes.
# This assay characterizes compound activity using purified, mutant enzyme cleavage of the native substrate for the enzyme instead of mutant enzyme from tissue homogenate. Compound activity differences may be due to the absence of endogenous cofactors found in tissue homogenate as well as inherent differences in enzyme stability and catalytic activity using the difference substrates.
# NCGC Assay Protocol Summary:
# This is an enzyme assay using glucosylceramide from soy (Avanti Polar Lipids Catalog #: 131304P) as the substrate and recombinant human glucocerebrosidase as the enzyme preparation. Upon hydrolysis of the substrate, the glucose product can be detected using the Amplex Red Glucose Oxidase Assay Kit (Invitrogen catalog #: A22189). The product of this reaction can be read with a fluorescence plate reader with an excitation at 573 nm and an emission at 610 nm. Data were normalized to the controls for basal activity (without enzyme) and 100% activity (with enzyme). The AC50 values were determined from concentration-response data modeled with the standard Hill equation.
# Assay buffer for enzyme reaction: 50 mM citric acid (titrated with potassium phosphate to pH 5.9), 0.01% Tween-20 (pH 5.9 is an optimal condition for this enzyme assay)
# Assay buffer for Amplex Red reaction: Tris-HCl, pH 7.5
# 1536-well assay protocol for the glucocerebrosidase assay:
# (1) Add 2 ul/well glucocerebrosidase enzyme solution (5 nM final)
# (2) Add 23 nL compounds in DMSO solution. The final titration was 0.7 nM to 77 uM.
# (3) Add 1 ul of glucosylceramide solution (50 uM final)
# (4) Incubate at 37C for 40 min
# (5) Add 2 ul tris-HCl buffer with Amplex Red reagents
# (6) Incubate 45 min at room temperature.
# (7) Detect the assay plate in a ViewLux plate reader (PerkinElmer) with Ex=573 nm and Em=610nm.
# Keywords: Glucocerebrosidase, beta-glucosidase, Gaucher Disease, pharmacological chaperone, chaperone therapy, high throughput screening, glucocerebrosidase inhibitor, MLSMR, MLSCN, NIH Roadmap, qHTS and NCGC
SMILES,"activity change, negative = inhibition [%]",Potency
O=S(=O)(c1ccccc1)N1CCN(c2nc(-c3ccc(F)cc3)nc3cc(Cl)ccc23)CC1,12.6,–
CSc1ccc(NC(=O)Nc2cc(C)ccn2)cc1,-12.3,–
c1csc(-c2nc(NCC3CCCO3)c3ccccc3n2)c1 (configuration not stated),-6.96,–
Cc1ccc(S(=O)(=O)N2CCN(c3nc(-c4cccs4)nc4ccccc34)CC2)cc1,–,inactive
O=C(COc1ccccc1C(=O)c1cnn(-c2ccccc2)c1)Nc1ccccc1,-6.49,–
COc1cccc(CN(C)c2nc(-c3cccs3)nc3ccccc23)c1,-8.66,–
COc1ccc(N(CC(=O)NC2CCCCC2)S(=O)(=O)c2c(C)[nH]c(=O)[nH]c2=O)cc1,-12.7,–
O=C(c1ccc2c(c1)OCCO2)N1CCN(c2nc(-c3cccs3)nc3ccccc23)CC1,9.84,–
CCC(C)c1ccc(NC(=O)c2cnn3c(C(F)F)cc(C)nc23)cc1 (configuration not stated),-16.7,–
Cc1ccccc1-c1nccc(NCc2cccs2)n1,10.1,–
COc1ccc(-c2nc(N3CCN(S(=O)(=O)c4ccc(C)cc4)CC3)c3ccccc3n2)cc1,22.7,–
COc1cc(OC)c2c(N)c(C#N)c(C(F)(F)C(F)(F)F)nc2c1,8.65,–
O=S(=O)(c1ccc(Cl)cc1)N1CCN(c2nc(Nc3cc(Cl)ccc3O)nc3ccccc23)CC1,–,14.1 µM (active)
S=C(NCCCc1cnc[nH]1)NCCCN(Cc1ccc(Cl)c(Cl)c1)c1ccc(Br)cn1,–,44.7 µM (active)
N=c1c2c(-c3ccccc3)c(-c3ccccc3)n(Cc3ccco3)c2ncn1CCCn1ccnc1,-8.82,–
O=S(=O)(c1ccc(Cl)cc1)N1CCN(c2nc(-c3ccc(Cl)cc3)nc3ccccc23)CC1,20,–
Cc1cc(C)n2ncc(C(=O)Nc3cccc(O)c3)c2n1,-3.54,–
c1ccc(CNc2nc(-c3cccs3)nc3ccccc23)cc1,-24.4,–
CCC(=O)OCCNc1nc(-c2ccccc2)nc2ccccc12,6.09,–
CCCNC(=O)COC(=O)c1ccccc1OCC(=O)Nc1ccc(Br)cc1,7.88,–
O=C(Nc1cc(Br)ccc1O)c1cnn2c(C(F)F)cc(C3CC3)nc12,-28.3,–
CCOc1ccc(N(CC(=O)Nc2ccc(C)cc2)S(=O)(=O)c2c(C)[nH]c(=O)[nH]c2=O)cc1,-20.8,–
